Compound activity: PubChem BioAssay, several laboratories
APP transl inh: APP translation inhibition. SH-SY5Y APP 5'UTR-luciferase reporter, luminescence. AID 1285. actives 0.82% (n = 190,000). inhibition, % at 2 µM;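 active means inhibition above a set limit, derived from the sample mean plus 3 SD, cut at about 45% in these data; inconclusive means one replicate passes the limit while the other fails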
Ba/F3 V617F tox: reduce viability of Ba/F3 cells dependent on JAK2V617F; Ba/F3 EpoR-JAK2V617F viability, ATP luminescence; inhibition, % at 5.6 µM; actives 1.1% (n = 220,000);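 active means inhibition above the campaign mean plus 3 SD over all tested compounds, cut at about 24% in these data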;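 further: cytokine-independent growth of Ba/F3 cells driven by EpoR plus mutant JAK2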
BaF3 parental: counter-screen for JAK2V617F inhibitors: parental Ba/F3 viability inhibitors | CellTiter-Glo ATP luminescence | inhibition, % at 5.6 µM | actives 1.1% (n = 220,000);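 active means inhibition above a per-campaign cutoff, the mean inhibition of all tested compounds plus 3 SD, cut at about 27% in these data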
IEC-6 tox: IEC-6 cytotoxicity, counter-screen for KLF5 inhibitors. inhibition, % at 5 µM. actives 0.78% (n = 290,000). AID 1825. luminescence viability; in the data active means inhibition above about 22%
aSyn UTR inh: 5' untranslated region of α-synuclein, MLPCN primary screen | alpha-synuclein 5'UTR reporter, inhibitor activity | AID 1813 | actives 0.82% (n = 300,000) | inhibition, % (tested at 7.5 µM); in the data active means inhibition above about 60%; inconclusive means no clear call, values can overlap the other calls;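 further: H4 neuroglioblastoma cells stably carrying SNCA 5'UTR luciferase fusion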
KLF5 inhibitor: kruppel-like factor 5 inhibition | DLD-1 KLF5 promoter-luciferase reporter, luminescence | inhibition, % at 5 µM | actives 0.23% (n = 290,000) | AID 1700;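 active means inhibition above a per-plate limit of that plate's mean compound inhibition plus 3 SD, cut at about 60% in these data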;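 further: higher means less KLF5 promoter-driven luciferase light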
A number is an active result; 0 = inactive; ? = inconclusive; - = no result given. Most compounds without a hit are left out; they make up all but 2.1% or so of the library.

SMILES	APP transl inh	Ba/F3 V617F tox	BaF3 parental	IEC-6 tox	aSyn UTR inh	KLF5 inhibitor
CC(=O)c1c(C)[nH]c(C(=O)Nc2nc(C)cs2)c1C	0	0	0	0	85.9	0
COc1cc(C(=O)Oc2c(CN3CCOCC3)cc(Cl)c3cccnc23)cc(OC)c1OC	0	0	0	0	78.5	0
CC1CCC(C(C)C)C(OC(=O)Cn2c(-c3ccc(F)cc3)[n+](C)c3ccccc32)C1 (stereo unspecified)	0	98	82	0	-	0
O=C(Nc1ccc(N2CCOCC2)cc1)c1cn2ccccc2n1	0	0	0	0	65	0
Cc1oc2c(O)c(O)ccc2c(=O)c1-c1ccccc1	-	-	-	-	0	-
O=C(O)c1cc(-c2ccccc2)on1	0	0	0	0	0	0
COc1ccc(C(=O)N/N=C/c2ccc(OC)c(COc3ccc(F)cc3)c2)cc1	-	-	-	0	0	0
CN(C)c1ccc(/C=C/c2cc[n+](C)cc2)cc1	0	94	71	0	0	0
CC(C)(C)c1ccc(OCCNC(=S)NC(=O)c2cccnc2)cc1	0	0	0	0	0	0
COc1cc2c(cc1O)CC[n+]1cc3c(OC)c(OC)ccc3cc1-2	0	0	44.8	0	0	0
Cc1ccc(C(=O)N/N=C\C=C\c2ccc(Br)cc2)cn1	0	0	0	0	0	0
CC1(C)N=c2ccc([N+](=O)[O-])c(N)c2=[N+]1[O-]	-	69	63	0	0	0
O=C(O)c1ccccc1Nc1cc(Cl)c2nonc2c1[N+](=O)[O-]	-	-	-	0	0	0
Cc1cc(SCC(=O)N/N=C/c2ccc(O)c(O)c2O)c(C)cc1Br	0	0	0	0	67.5	0
CCCc1cc2c(=O)c(-c3nc4ccccc4s3)c(COCC(=O)O)oc2cc1O	0	0	0	0	-	0
CCOCc1nnc(NC(=O)c2ccc(OC)cc2)s1	47.0	0	0	0	0	0
O=C(O)CCCc1ccc2c(c1)CCc1ccccc1-2	-	-	-	-	109	-
Cc1ccccc1N/N=C/c1sc(=O)n(Cc2cccc(C(=O)O)c2)c1Cl	-	0	0	0	0	0
Cc1cc(/C=c2\sc3nc4ccccc4n3c2=O)c(C)n1-c1ccc(C(=O)O)cc1	0	0	0	0	0	0
COc1ccc(CCn2c(C3CCCCC3)nc3c(c(=O)c4ccccc4n3C)c2=O)cc1	-	0	0	0	75.0	0
Cc1cc(N2CCOCC2)nc2ccc(NC(=O)CCC(=O)N3CCN(c4cccc(C(F)(F)F)c4)CC3)cc12	-	-	-	0	0	0
O=C(CN1C(=O)CCC1=O)c1ccc(-c2ccccc2)cc1	0	0	0	0	0	0
O=[N+]([O-])/C=C/c1cn(Cc2ccc(F)cc2)c2ccccc12	0	0	0	0	63	0
CS(=O)(=O)N1CCC(C(=O)Nc2c(F)cccc2F)CC1	0	0	70.3	0	0	0
O=C(COc1cccc(NC(=O)c2cccc([N+](=O)[O-])c2)c1)c1ccc(F)cc1	-	0	0	0	0	0
SMILES	APP transl inh	Ba/F3 V617F tox	BaF3 parental	IEC-6 tox	aSyn UTR inh	KLF5 inhibitor
CC(=O)N(C)c1ccc(NC(=S)Nc2cccc3ccccc23)cc1	0	0	0	0	0	0
Cc1c(OCC(=O)N(C)c2ccccc2)ccc2c3c(c(=O)oc12)CCC3	-	-	-	0	0	0
COc1cc(SC)ccc1C(=O)Nc1ccc(Br)cn1	-	0	0	0	100.8	0
COc1ccc(-c2cc(C(=O)NN)[nH]n2)cc1	84	0	0	0	0	0
COc1ccc(-n2c(-c3ccc(Cl)cc3)c[n+]3c2CCCCC3)cc1	-	72.2	65.5	0	0	0
O=C(N/N=C/c1ccc(Cl)cc1)c1sccc1OCc1ccc(F)cc1	-	72	47	0	73	0
CC(=O)Oc1ccc(C2C3=C(CC(C)(C)CC3=O)Nc3cc4c(cc32)OCCO4)cc1 (stereo unspecified)	0	0	0	0	0	0
CC(=O)OCCCCCCCCCCC[N+]1(C)CCCCC1	0	25	51	0	0	0
O=C(NCc1ccccc1)C(c1ccncc1)N(C(=O)c1ccccn1)c1ccccc1 (stereo unspecified)	-	-	-	0	0	0
CCCOc1ccc(C2=NNC(=O)CC2)cc1	0	0	0	0	77	0
Cn1cccc1C(=O)NC(=O)COC(=O)CNC(=O)CNC(=O)c1ccc(Cl)cc1Cl	0	0	0	0	0	0
O=C(CNc1ccccc1)N/N=C/c1c(O)ccc2ccccc12	-	-	-	0	69	0
